# High-throughput results deposited in PubChem BioAssay by National Center for Advancing Translational Sciences (NCATS).
# Only some compounds are listed: those with a hit (about 4.6% of all), similar ones and a draw of the others.
# D1 antag: blocks dopamine activation of the human D1 receptor. P21728. HEK293 TREx D1 cells, calcium flux, dopamine EC80; stronger effect = lower value. activity change, negative = inhibition, % at 10 µM. 360,000 tested, 3.2% active. AID 504652; in the data active = activity change below about -30%; note: % is set by controls: 0 for no effect and ±100 for the full control effect
#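 Antagonism measured as reduced calcium response to an EC80 dopamine addition following 180 s compound pre-read; cells were inducible HEK293 Trex D1 plated overnight at 30 C, read kinetically at 1 cycle/sec.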
# D1 potentiator: enhances dopamine response at the human D1 receptor; P21728; HEK293 TREx D1 cells, calcium flux, dopamine EC20 potentiation; potentiation, % at 10 µM; 360,000 tested, 0.036% active; AID 504651; in the data active = potentiation above about 30%; note: 0% is about no effect
# TRHR ag: TRH receptor (human) agonism. P34981. TRHR cells, calcium flux fluo-8, FDSS agonist mode. activation, % at 2 µM. 360,000 tested, 0.18% active. AID 493084; note: 0% is about no effect
# Target sequence (P34981 whole entry, looked up): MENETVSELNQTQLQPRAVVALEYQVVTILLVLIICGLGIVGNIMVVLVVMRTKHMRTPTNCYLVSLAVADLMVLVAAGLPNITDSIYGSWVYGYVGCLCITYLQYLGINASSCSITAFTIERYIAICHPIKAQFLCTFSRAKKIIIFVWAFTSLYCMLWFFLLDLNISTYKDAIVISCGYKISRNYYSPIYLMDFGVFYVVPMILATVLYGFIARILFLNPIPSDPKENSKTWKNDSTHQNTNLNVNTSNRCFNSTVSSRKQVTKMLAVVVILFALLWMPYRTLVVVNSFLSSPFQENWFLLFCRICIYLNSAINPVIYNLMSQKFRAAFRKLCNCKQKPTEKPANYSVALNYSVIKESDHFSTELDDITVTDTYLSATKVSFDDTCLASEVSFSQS
#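 Agonist-mode FDSS calcium read (Ex 480/Em 530, 1 s cycles) in 1536-well TRHR cells with fluo-8 dye, after 10-cycle baseline and 23 nL compound addition; TRH at EC20 (10 nM final) added afterwards for the enhancer phase.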
# TRHR PAM: TRH receptor (human) allosteric enhancement; P34981; enhancement, % at 2 µM; AID 493056; TRHR cells, fluo-8 calcium fluorescence, EC20 TRH enhancement; 360,000 tested, 0.66% active; in the data active = enhancement above about 30%; note: 0% is about no effect
#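 Enhancer read-out: after compound pinning and an initial kinetic agonist-mode read, an EC20 of TRH (10 nM final) was injected and fluo-8 calcium signal (Ex 480/Em 530) followed at 1 s/cycle for 100 cycles in TRHR-expressing cells.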
# D1 ag: human D1 receptor agonism | activation, % at 2 µM | AID 504660 | 360,000 tested, 1% active | HEK293 T-REx D1 cells, calcium flux, agonist mode | P21728; note: 0% is about no effect
#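 Agonism was scored from calcium flux recorded over 180 s (1 read/s) after pintool compound addition, following a 10-cycle baseline. Cells were inducible force-coupled HEK293 TREx D1, plated overnight at 30 C and loaded with no-wash calcium dye.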
# Numbers without * were called inactive; nt = not tested or not shown; ! = a repeat was not active. Cut-off read from the data, not from the text of the source, unless noted: active = activation above about 30%; inactive = the rest.
SMILES,D1 antag,D1 potentiator,TRHR ag,TRHR PAM,D1 ag
CC1CCCCN1S(=O)(=O)c1cc2c3c(c1)CC(=O)N3CCC2 (stereo unspecified),nt,1,0,32*,-1
CCCNC(=O)OC[C@H]1O[C@H](CCO/N=C(\C)CCN2CCc3nc(-c4ccccc4)c(-c4ccccc4)cc3C2)C=C[C@@H]1Oc1ccc(OC)cc1,-15,-2,0,-2,4
COc1ccc(C)cc1-n1nnnc1SCC1CCCCO1 (stereo unspecified),-36*,-5,0,8,18
CC(=O)N1N=C(c2ccccc2)CC1c1cccs1 (stereo unspecified),10,-6,-1,-3,2
O=C(CCNC(=O)Cn1ccc2ccccc2c1=O)NCCCN1CCN(c2ccc(F)cc2)CC1,-51*,-19,0,18,1
O=C(CCCCCNC(=S)Nc1ccc(Cl)cc1)C[N+](=O)[O-],12,2,0,4,2
O=C(/C=C\NCC(=O)c1ccccc1)c1ccc(F)cc1,6,-1,0,5,2
Cc1cccc(C(=O)Nc2oc(-c3ccccc3)cc2C#N)c1,-49*,-4,0,-3,6
COc1ccccc1NC(=O)COC(=O)Cc1cccs1,-18,-4,-1,0,1
O=C(OCC(=O)C12CC3CC(CC(C3)C1)C2)c1ccc(CO)cc1,-9,0,0,-5,6
N#CN=C(N)c1ccccc1,-56*!,3,0,-4,1
COc1ccc(NC(=O)CN(C)C(=O)c2ccccc2OCC(=O)Nc2cccc(C(F)(F)F)c2)cc1,-33*,-5,-1,18,13
Cc1ccc(C(CNS(=O)(=O)c2ccc(C)cc2)N2CCN(C)CC2)cc1 (stereo unspecified),-8,-1,0,5,9
Cc1noc(C)c1C(=O)Nc1nc(-c2ccc([N+](=O)[O-])cc2)cs1,-51*,-8,0,-6,25
Cc1cc(N2CCCCC2)nc(NCc2ccccc2)n1,-50*,-8,15,-19,81*
O=C(O)c1cc(N2C(=O)CCC2=O)ccc1NCc1cccnc1,6,0,0,-3,1
O=C(NCc1ccc(Cl)cc1Cl)C1CC(=O)N(Cc2ccccc2)C1 (stereo unspecified),-31*,-2,1,-7,-2
CCc1ccc2[nH]c(=O)c(CN(CCN(C)C)C(=S)NCc3ccco3)cc2c1,-17,-7,-1,8,18
COc1ccc(-c2csc(NC(=O)CS(=O)(=O)c3ccccc3)n2)cc1,7,0,0,1,3
COc1cc(NC(=O)CSc2ccc3c(c2)OCCO3)cc(OC)c1OC,-36*,-2,-1,-4,15
COc1ccc2nc(SCC(=O)NCc3ccc(F)cc3)[nH]c2c1,-10,-3,0,0,1
COc1ccc(C2=NN(C(=O)CCC(=O)O)C(c3ccc(OC)c(OC)c3)C2)cc1 (stereo unspecified),-8,-6,0,10,4
CCNC(=S)N(Cc1ccc2c(c1)OCO2)C1CC(=O)N(c2ccc(F)cc2)C1=O (stereo unspecified),-60*,-5,1,2,5
COC(=O)CSc1nnc(-c2ccc(S(=O)(=O)N3CCCC3)cc2)n1C,-2,-1,2,0,-3
Cc1cc(NC(=O)c2c(-c3c(F)cccc3Cl)noc2C)no1,-3,-1,0,-1,11
SMILES,D1 antag,D1 potentiator,TRHR ag,TRHR PAM,D1 ag
Cc1cc(-c2cc(C(=O)NCc3ccccc3)on2)nc(NCC2CC2)n1,7,-3,1,4,11
CCOC(=O)c1cccc(NC(=O)/C=C/c2ccc([N+](=O)[O-])cc2)c1,-44*,-4,0,-4,6
COc1ccc2c(c1)CC(C(=O)NCCCN1CCN(c3ccccc3F)CC1)CO2 (stereo unspecified),-19,-3,0,1,3
CC(=O)Nc1ccc(S(=O)(=O)NNC(=S)NCC2CCCO2)cc1 (stereo unspecified),-7,-2,0,1,4
Cc1ccc(O)c(NC(=O)c2cc(-c3ccccc3Cl)on2)c1,-33*,4,1,-14,6
COc1ccc(NCc2nnc(SCC(=O)Nc3nc(-c4ccccc4)cs3)n2-c2ccccc2)cc1,-60*,-3,1,3,0
CCN(CC)S(=O)(=O)c1ccc2[nH]cc(C(=O)NCCC3=CCCCC3)c(=O)c2c1,-34*,-10,-1,4,4
CC(NC(=S)Nc1ccc(OC(F)F)c(Cl)c1)C(C)(C)C (stereo unspecified),-88*,-14,3,-25,20
N#CCc1nn(Cc2ccc(F)cc2)c(=O)c2ccccc12,-32*,-8,1,-8,2
Cc1ccc(S(=O)(=O)N(C)C)cc1NC(=S)N1CCc2ccccc21,-9,-8,0,6,0
CCOC(=O)c1ccc(Nc2nc3ccccc3nc2NS(=O)(=O)c2ccc(Cl)cc2)cc1,-40*,-2,0,-6,15
O=C(NNC(=O)C1CCCCC1)c1ccncc1,17,nt,0,10,4
O=C(NCCCN1CCOCC1)c1cc(-c2ccc(Cl)c(Cl)c2)on1,-33*,-1,1,-2,24
CC(=O)N1CCc2c(sc3c2c(=O)n(-c2ccccc2C)c(=O)n3CC(=O)Nc2ccccc2)C1,3,-2,0,48*,0
Cc1c(N(C)C)nc2ccccc2c1N,-9,-2,1,-2,2
CCc1ccc(-c2nn(CC(=O)NC3CCCCC3)c3c2cnc2ccc(C)cc23)cc1,-6,-2,0,0,2
CCOC(=O)c1oc2cc(OC(C)=O)ccc2c(=O)c1-c1ccc(OC)c(OC)c1,-1,0,0,5,2
O=C(COC(=O)CN1C(=O)c2ccccc2C1=O)Nc1ncc(Cl)cc1Cl,-7,-4,0,14,0
Cc1cc(C)c(C#N)c(SCC2COc3ccccc3O2)n1 (stereo unspecified),-5,1,-1,2,38*
O=C(c1ccccc1Cl)N1CCNCC1,5,3,0,9,1
Cc1ccc(N2CC(C(=O)N3CCc4ccccc43)CC2=O)cc1 (stereo unspecified),-13,-3,-1,0,-1
CC(C)c1ccc(CNCCSc2nnnn2-c2ccccc2)cc1,10,6,0,6,56*
Cc1c(NS(=O)(=O)c2ccc(C(=O)NCc3ccc(F)cc3)cc2)c(=O)n(-c2ccccc2)n1C,-36*,-9,0,2,0
Cc1cccc(NC(=S)NC(=O)Cc2ccccc2)c1C,6,-3,11,-5,65*
CCOC(=O)CN1C(=O)C(=O)N(Cc2cccc(C)c2)C1=O,-25,2,-1,6,33*
O=C(CCn1cccc1)N1CCc2ccccc21,-31*,-6,0,1,-2
